The results in this text go back to PubChem BioAssay AID2717 (Broad Institute, 2010).

Screen size: about 300,000 compounds; about 3,200 (1.1%) were called active. The sample as a whole holds a higher share of actives than the screen did. A number with no mark means an inactive call. Cut-off read from the data, not from the text of the source: active = inhibition above about 75%; inconclusive = no clear call, values can overlap the other calls; inactive = below that; tested in HMLE shEcad cells.

A short description of the assay: growth suppression of cancer stem-like cells – cell-based, luminescence, primary screen (AID 2717). The following applies: cancer stem cell-like cells viability, at 7.5 µM, active compounds read high.
Turning to `COc1ccc(-c2csc3nc(-c4ccccc4F)oc(=O)c23)cc1OC`, the inhibition (as a rule, the drop in the measured response relative to a control, in per cent) is 98.7% (active). For the compound `O=C(Nc1cc(S(=O)(=O)N2CCOCC2)ccc1N1CCOCC1)c1c(F)cccc1Cl`, the inhibition is -17.5%. For `N#Cc1c(NC(=O)CCCN2C(=O)c3ccccc3C2=O)oc(-c2ccccc2)c1-c1ccccc1` the value was -2.49%; for `CN(c1ccccc1)S(=O)(=O)c1ccc(C(=O)N2CCN(c3ccccc3Cl)CC2)cc1`, -0.098%. As to `Cc1ccc(NNC(=O)c2c(F)cccc2Cl)cc1Cl`, the inhibition is -4.9%. To `CC(=O)Nc1ccc(SC[C@H](Cc2ccccc2)N2CC[C@@H](C)CCC2=O)cc1` belongs 1.36%. To `CCN1CCN(CCNC(=O)c2ccc3c(c2)NC(=O)/C(=C\c2ccc(OC)c(OC)c2)S3)CC1` belongs 12.1%; to `O=C(O)CSc1c2c(nc3cc(C(=O)Nc4cccc(C(F)(F)F)c4)ccc13)CCCC2`, 14.3%. To `O=C(NCc1ccc2c(c1)OCO2)c1c(-c2ccsc2)sc2ccccc12` belongs 58.2%; to `O=C(NCC#CCSc1nnc(-c2cccc3ccccc23)o1)c1cccs1`, 44.4%; to `Oc1ccc(N2CCN(C(=S)NCc3ccccc3)CC2)cc1`, 76.5% (active).

Turning to `CCOC(=O)[C@H]1[C@H]2COc3ccc(Cl)cc3[C@@H]2N2C(=O)c3cc(C)ccc3NC(=O)[C@@]12C`, the inhibition was -10.6%. To `COc1ccc(-c2sc3ccc(OC)cc3c2C#Cc2ccccn2)cc1` belongs 111% (active).

For `COc1ccc(-n2cnnc2SCC(=O)Nc2cccc([N+](=O)[O-])c2)cc1`, the inhibition was -0.247%.

Take `O=C(CN1C(=O)NC2(CCCC2)C1=O)Nc1cc(C(F)(F)F)ccc1N1CCOCC1`: the inhibition was -16.7%. For `COc1ccc(Nc2nc(-c3cccnc3)nc3ccccc23)cn1` the value was 2.87%; for `Cc1c(CC(=O)NCCCCCC(=O)O)c(=O)oc2cc3occ(-c4ccccc4)c3cc12`, -4.15%.

Take `CC(OC(=O)/C=C/c1ccccc1)C(=O)Nc1ccc(C(N)=O)cc1` (stereo not given): the inhibition was -9.55%. In the case of `C=CCC[C@@H](Cc1ccc(F)cc1)C(=O)OC[C@@H](C)NC(=O)[C@H](CC=C)CC(=O)N(CCO)Cc1ccccc1`, the inhibition was -1.95%.

In the case of `COc1cc(OC)cc(-c2cc3ccc(F)cc3cn2)c1`, the inhibition was 47%. For the compound `O=C(CSc1nccn1-c1cccc(F)c1)NC1CCCC1`, the inhibition is -0.605%. Regarding `NS(=O)(=O)c1cccc(NC(=O)COC(=O)c2cc([N+](=O)[O-])ccc2N2CCCC2)c1`, the inhibition is 8.24%. To `Cc1c(Cl)cnc(NC(=O)COC(=O)C2CCCC2)c1Cl` belongs -15.8%; to `COc1cc(/C=C/C(=O)Nc2ccc(OC)c(S(=O)(=O)N3CCOCC3)c2)ccc1OCC#N`, 42.4%; to `O=C(COc1ccc(F)cc1Br)NCC1COc2ccccc2O1` (stereo not given), 6.88%. As to `Fc1ccccc1-c1cc2cc3c(cc2cn1)OCO3`, the inhibition was 14.4%. To `COc1cc(/C=C2\Oc3ccc(C#Cc4ccc(O)cc4)cc3C2=O)cc(OC)c1` belongs 115% (active); to `O=C1C=C(c2cc(C(F)(F)F)cc(C(F)(F)F)c2)C[C@@H](c2ccc3c(c2)OCO3)C1`, 34.8%; to `CCSc1nnc(NC(=O)c2ccc(C)cc2)s1`, 15.4%. To `O=C(NCCC1=CCCCC1)c1ccc(-n2cncn2)cc1` belongs -10.8%; to `COc1ccccc1NC(=O)/C=C/C(=O)O`, 0.627%. In the case of `O=C(CN1CCN(c2ccc(F)cc2)CC1)Nc1ccccc1`, the inhibition was -1.5%. As to `Cc1ccc(N2C(=O)C3C4C=CC(CC4)C3C2=O)cc1Br` (stereo not given), the inhibition was 84.8% (active). For `O=C(Nc1ncc([N+](=O)[O-])s1)C1COc2ccccc2O1` (stereo not given) the value was 54.2%; for `CC1(C)Cc2ccccc2/C(=C/C(=O)c2ccccc2)N1`, 78.5% (active); for `CC(=O)c1ccc(OCCN2CCOCC2)cc1`, -15.6%. As for `N#Cc1c(-c2ccccc2)nc(SCc2ccc([N+](=O)[O-])cc2)[nH]c1=O`, the inhibition is 3.97%. To `COc1cccc(/C=N/Nc2cc(C)nc(-c3ccccc3O)n2)c1O` belongs 12.2%; to `O=S(=O)(Nc1ccc(O)c2ccccc12)c1ccc(OC(F)(F)F)cc1`, 106% (active); to `O=C(NCCN1CCOCC1)c1ccc(/C=C2\Sc3ccccc3N(Cc3ccc(F)cc3)C2=O)cc1`, 33.7%. As for `Cc1c(Cl)c([N+](=O)[O-])nn1CCCC(=O)Nc1cc(Cl)ccc1Cl`, the inhibition was -11.4%. For `CCCC(=O)Nc1ccc(C(=O)N/N=C/c2ccc[nH]2)cc1` the value was 110% (active). For the compound `CN(C)c1ccc(/C=C/C(=O)c2ccc(C(C)(C)C)cc2)cc1[N+](=O)[O-]`, the inhibition is 75.4% (active).

As to `CC(C)CC(=O)N1CCN(Cc2cccc(Cl)c2)CC1`, the inhibition was -2.32%.

In the case of `CCN(c1ccccc1)S(=O)(=O)c1cccc(C(=O)NCc2ccccc2CN2CCOCC2)c1`, the inhibition was -15.2%. For `O=C(CC1NCCc2ccccc21)Nc1cccc(Cl)c1` (stereo not given) the value was 7.22%. To `Cc1ccc2c(N)c(C(=O)c3ccccc3)sc2n1` belongs 45.8%. As for `O=S(=O)(Nc1ccc(OC(F)(F)F)cc1)c1cccc2nonc12`, the inhibition was -7.85%.

Take `Cc1ccc(NC(=O)c2cccc(S(=O)(=O)N3CCCc4ccccc43)c2)nc1`: the inhibition was 0.233%. To `CCN(C(=O)CSc1cccc[n+]1[O-])c1ccccc1` belongs 7%.

As for `Cc1c(NC(=O)C(C)OC(=O)c2ccccc2O)c(=O)n(-c2ccccc2)n1C` (stereo not given), the inhibition was -18.3%. With `COc1ccc(-c2csc(-c3cccs3)n2)cc1OC`, the inhibition was 11.3%.

Take `CCSc1ncc(Cl)c(C(=O)Nc2cc(C)ccc2C)n1`: the inhibition was -7.15%. Turning to `COC(=O)c1ccccc1Sc1c(/C=N/OCc2ccc(Cl)cc2)c(C(F)(F)F)nn1C`, the inhibition is 17.8%. To `CCN(C(=O)COC(=O)CCC(=O)c1cccs1)C1CCCCC1` belongs -3.12%; to `Cn1nnnc1SCC(=O)Nc1cccc(S(=O)(=O)N2CCCCC2)c1`, 1.58%. To `COc1ccc(C(=O)OCc2cc(=O)n3ccsc3n2)cc1F` belongs -8.98%. Take `O=C(CSc1ccc(-c2ccc(Br)cc2)nn1)NCC1CCCO1` (stereo not given): the inhibition is 1.96%.

For the compound `COc1ccccc1NS(=O)(=O)c1ccc(C)c(C(=O)NNC(=O)c2csc(N3CCOCC3)n2)c1`, the inhibition is -11.7%. For `CN(CC(=O)Nc1ccc(OC(F)F)cc1)S(=O)(=O)/C=C/c1ccccc1` the value was 7.09%; for `O=C(NC1C2CC3CC(C2)CC1C3)c1ccc(N2CCNCC2)c([N+](=O)[O-])c1` (stereo not given), 52.3%; for `CCN(CC)CC(=O)c1c[nH]c2ccc(OC)cc12`, 3.22%. For `Cc1ccc(CCC(=O)Nc2ncc(Cc3cc(Cl)ccc3Cl)s2)o1` the value was 86.2% (active); for `Cc1nn(-c2ccccc2)c(C)c1NC(=O)COc1ccc(Cl)cc1Cl`, 22.1%. To `CC(=O)Nc1ccc(/C=C/C(=O)c2ccccc2)cc1` belongs 2.62%; to `O=C(O)/C=C/C(=O)Nc1ccc(F)cc1F`, -20.2%; to `Cc1cccc(-c2nc(Nc3ccc(O)cc3)c3ccccc3n2)c1`, 94% (active). Take `COc1cc2nc(Cl)nc(NCCO)c2cc1OC`: the inhibition is -15.1%. Regarding `CC(C)(C)OC(=O)C[C@@H]1C/C=C\C[C@@H](CC(=O)N[C@H](CO)Cc2ccccc2)C(=O)NC[C@@H](c2ccccc2)OC1=O`, the inhibition is 0.463%. To `COc1ccc(NC(=O)c2cc(-c3ccc(C)cc3)on2)cc1` belongs 11.2%; to `CCCCN(CCCC)CCC(O)c1cc2c(Cl)cc(Cl)cc2c2cc(C(F)(F)F)ccc12` (stereo not given), 95.2% (active); to `O=C1CCC/C=C/C[C@@H](CC(=O)N(CCO)Cc2ccccc2)C(=O)NC[C@H](c2ccccc2)O1`, -5.63%. Regarding `Cc1cc(C)n(-c2c(F)c(F)c(COC(=O)c3ccccc3)c(F)c2F)n1`, the inhibition was 3.98%. To `O=C(OCC(=O)c1cccs1)C1=COCCO1` belongs -0.0949%; to `COCCNc1cc(-c2ccccc2)nc2cc(-c3cccc(F)c3)nn12`, 85.5% (active); to `Cc1ccc(OCCC(=O)Nc2ccc(S(=O)(=O)Nc3nccs3)cc2)cc1`, -5.72%. To `COC(=O)N/N=C/c1cn(CCCOc2ccc(C)cc2)c2ccccc12` belongs 25.8%; to `CC(=O)Nc1ccc(C(=O)NNC(=O)CCCCC(=O)NNC(=O)c2ccc(NC(C)=O)cc2)cc1`, 0.726%; to `O=C(Nc1cc(N2CCOCC2)ncn1)NC1(C(F)(F)F)Oc2ccc(Cl)cc2O1` (stereo not given), 88.5% (active). To `Cc1cccc(-n2ncc(C#N)c2-n2cccc2)c1` belongs -10.4%. Regarding `Oc1ccc(Br)cc1/C=N/Nc1ccccn1`, the inhibition is 101% (active). To `Cc1ccsc1C(=O)OCC(=O)NCCc1ccccc1` belongs 12.1%.

For `Oc1c(Cl)cc(Cl)c(Cl)c1Cc1c(O)c(Cl)cc(Cl)c1Cl`, the inhibition was 99.3% (active).

Turning to `O=C(CCNC(=O)c1ccc(Cl)cc1)NC1CCCc2ccccc21` (stereo not given), the inhibition was 27%. Take `CC(OC(=O)c1c(F)cccc1F)C(=O)NCCC1=CCCCC1` (stereo not given): the inhibition was -17.6%. Consider `C=CCC[C@H](Cc1ccc(F)cc1)C(=O)OC[C@@H](Cc1c[nH]c2ccccc12)NC(=O)[C@H](CC=C)CC(=O)N[C@H](CO)Cc1ccccc1`, for which the inhibition is 24.2%. To `Cc1ccccc1NC(=O)CSC(=O)c1ccccc1` belongs -3.3%; to `CC(NC(=O)c1ccc(N2CCNCC2)c([N+](=O)[O-])c1)C12CC3CC(CC(C3)C1)C2` (stereo not given), 86.5% (active). Consider `COc1ccc2[nH]c(=S)cc(C)c2c1`, for which the inhibition is -16.3%. To `CC(=O)Nc1ccc(Nc2c3ccccc3nc3ccccc23)cc1` belongs 85.3% (active).
